Experimental data as given in PubChem BioAssay.
Values joined by “and” are separate entries in the source; they are usually repeats but may differ in a detail not shown here. Equal entries are not always repeated. Active and inactive are the calls of the source.

Assay: A549 lung cancer cell viability effects, profiling panel, resazurin fluorescence, 24 h, PK04 Diversity Set (AID 1171); note: test concentration not given here
Details: higher = more signal, called active from +8 up or from −8 down

Row | SMILES | z-score
1 | CO[C@H]1COC(=O)CC=C[C@@H](C)COC(=O)[C@@H](OCc2ccccc2)C=C[C@@H]1C | -0.34 (inactive)
2 | CCCC[C@@H]1CN2[C@@H](CC[C@@H](C)[C@@H]2c2ccc(Br)cc2)C(=O)O1 | -0.335 (inactive) and -0.178 (inactive)
3 | CCN1C(=O)[C@H]2[C@H]3[C@H](O)[C@H](O)CC(=NOC[C@@H](O)COCc4ccco4)[C@@H]3CC[C@H]2C1=O | -0.767 (inactive) and -1.14 (inactive)
4 | C=CCN(CCCCC)C(=O)C(c1cccs1)N(C(=O)/C=C\C(=O)O)c1ccc(CCO)cc1 (configuration not stated) | -0.235 (inactive) and -0.813 (inactive)
5 | C=CCN(C(=O)C1N(c2c(Cl)cccc2CO)C(=O)C2C(C(=O)O)C3C=CC21O3)c1ccc(OC)cc1 (configuration not stated) | -0.475 (inactive) and 1.02 (inactive)
6 | C=CCN(CCCC)C(=O)C1N(C(C)(C)CO)C(=O)C2C(C(=O)O)C3C=CC21O3 (configuration not stated) | 0.289 (inactive) and -0.11 (inactive)
7 | C=C[C@@H](C)[C@@H](O)c1ccc(OCCO)cc1 | 0.175 (inactive) and -0.652 (inactive)
8 | C=CCN(CCCCC)C(=O)C1N(C(C)(C)CO)C(=O)C2C(C(=O)O)C3C=CC21O3 (configuration not stated) | 0.0106 (inactive) and -0.0941 (inactive)
9 | CCOC(=O)[C@@H]1CC2O[C@]23C[C@@H]1C(=O)N1CCC[C@@H]1[C@H]3O[Si](C)(C)C(C)(C)C (some centres not stated) | -0.438 (inactive) and -0.287 (inactive)
10 | CCOC(=O)C[C@H]1[C@H](OC(=O)c2ccccc2-c2ccccc2)[C@@H](NC(=O)Cc2ccc(OC)cc2)c2cc(OCCCO)ccc2N1C(=O)Cc1ccc(OC)cc1 | 0.615 (inactive) and 0.786 (inactive)
11 | COC(=O)CC=C[C@@H](C)[C@@H](CO)NS(=O)(=O)c1ccc(C)cc1 | 0.827 (inactive) and -0.832 (inactive)
12 | C[N+](C)(C)CCCCCCNC(=O)[C@@H]1C[C@@H]2C(=O)N[C@@H](CCCC[N+](C)(C)C)C(=O)N2[C@@H]1c1ccc(O)cc1 | 0.527 (inactive) and 0.818 (inactive)
13 | COC(=O)C1=C(C)N(Cc2ccccc2)C2=C3C(=O)CCC[C@@H]3[C@@](O)(C(=O)OC)C(=O)N2[C@@H]1c1ccccc1 | 0.477 (inactive) and 0.238 (inactive)
14 | O=C1C[C@]2(c3ccc([N+](=O)[O-])cc3)C(=O)N(Cc3ccccc3)c3cc(CO)ccc3[C@H]2N1C1CCCCC1 | 0.466 (inactive) and -0.352 (inactive)
15 | CC(C)=CCCC(C)=CCON=C1C[C@@H](O)[C@@H](O)[C@@H]2[C@@H]3C(=O)N([C@@H](C)c4ccccc4)C(=O)[C@@H]3CC[C@H]12 | -1.38 (inactive)
16 | C[C@@H]1CC[C@H]2C(=O)NC[C@@H](O)CN2[C@H]1c1ccc(Br)cc1 | 0.153 (inactive) and -0.285 (inactive)
17 | COc1ccc(O[C@H]2C=C[C@@H](c3ccccc3)O[C@@H]2COC(=O)CCC(C)=NO[C@H](C)c2cn([C@H](CO)Cc3ccccc3)nn2)cc1 | 0.385 (inactive) and 0.277 (inactive)
18 | C=CCN(CCCC)C(=O)C(c1cccs1)N(C(=O)/C=C\C(=O)O)c1c(Cl)cccc1CO (configuration not stated) | -0.352 (inactive) and 0.397 (inactive)
19 | CC(CO)N1C(=O)[C@@H]2C3C(=O)OCCC=C[C@H]3OC23C=CCN(c2ccc(Cl)cc2)C(=O)[C@@H]13 (some centres not stated) | 0.189 (inactive) and 0.557 (inactive)
20 | C=CCN(C(=O)C(c1cccs1)N(CCOCCO)C(=O)/C=C\C(=O)O)C(C)(C)C (configuration not stated) | 0.111 (inactive) and -0.422 (inactive)
21 | C=C[C@H](OC)[C@@H](O)c1ccc(O)c(F)c1 | -0.535 (inactive) and -0.0165 (inactive)
22 | CC(CO)N1C(=O)[C@@H]2C3C(=O)OCCC=C[C@H]3OC23C=CCN(C(C)(C)C)C(=O)[C@@H]13 (some centres not stated) | -0.731 (inactive) and -0.299 (inactive)
